This passage reports outcome results from PubChem BioAssay AID720597 (Broad Institute, 2013).

Molecules are shown by their SMILES. Measured potencies and affinities stand elsewhere. Active and inactive are the calls of the source.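 Rule for the calls: active = fitted half-maximal dose no more than twice the top valid tested dose, for compounds that lower signal; inconclusive = fit invalid, or curve flat with activity between -70 and -30; inactive = potency past limit, curve flat within ±30, or signal increasing.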

The target in the assay is NAD-dependent protein deacylase sirtuin-5, mitochondrial (Homo sapiens) (UniProt Q9NXA8). In words: SIRT5 deacylase inhibitors, dose response, biochemical, fluorescence imaging, cherry-pick, set 6 (AID 720597).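 Note: lower AMC signal can also come from blocking the trypsin step.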
NAD-dependent protein deacylase sirtuin-5, mitochondrial (Homo sapiens), sequence (Q9NXA8 whole entry, looked up): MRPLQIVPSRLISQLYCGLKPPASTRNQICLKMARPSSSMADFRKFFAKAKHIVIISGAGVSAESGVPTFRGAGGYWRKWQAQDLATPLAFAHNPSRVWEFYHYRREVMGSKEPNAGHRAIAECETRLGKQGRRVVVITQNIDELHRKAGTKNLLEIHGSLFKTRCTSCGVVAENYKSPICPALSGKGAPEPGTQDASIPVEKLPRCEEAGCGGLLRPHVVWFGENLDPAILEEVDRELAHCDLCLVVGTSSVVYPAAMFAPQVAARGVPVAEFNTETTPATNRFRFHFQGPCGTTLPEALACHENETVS

`CN(C[C@H]1[C@@H](c2ccc(C3=CCCC3)cc2)[C@@H](CO)N1CCC(F)(F)F)S(C)(=O)=O`: the outcome was inactive. With `C[C@@H]1CN([C@H](C)CO)C(=O)c2cc(NS(=O)(=O)c3cn(C)cn3)ccc2O[C@H]1CN(C)C(=O)Nc1ccccc1` the entry was “inactive”; with `C[C@H]1CN([C@@H](C)CO)S(=O)(=O)c2ccc(/C=C/c3ccccc3)cc2O[C@H]1CN(C)C(=O)Nc1cc(F)ccc1F`, “inactive”; with `COc1ccc(S(=O)(=O)N(C)C[C@@H]2Oc3ncc(C#CCN(C)C)cc3C(=O)N([C@H](C)CO)C[C@@H]2C)cc1`, “inactive”.

In the case of `C[C@H](CO)N1C[C@H](C)[C@@H](CN(C)Cc2ccc(Cl)c(Cl)c2)Oc2ccc(NC(=O)CCC(F)(F)F)cc2CC1=O`, the result was inactive.

Consider `C[C@H](CO)N1C[C@H](C)[C@@H](CN(C)Cc2ccc(Cl)c(Cl)c2)Oc2ccc(NS(=O)(=O)c3ccccc3)cc2CC1=O`, for which the call was inactive.

Take `O=C(NCC[C@@H]1CC[C@H](NS(=O)(=O)c2cccc(F)c2)[C@@H](CO)O1)C1CCOCC1`: the compound was called inactive. The entry for `CCCC#Cc1ccc([C@H]2[C@H](CO)N3CCCCN(S(=O)(=O)Cc4ccccc4)C[C@@H]23)cc1` is “inactive”; for `C[C@@H]1CN([C@H](C)CO)S(=O)(=O)c2ccc(C#CC(C)(C)O)cc2O[C@@H]1CN(C)Cc1ccc(-c2ccccc2)cc1` it is “inactive”; for `CO[C@@H]1CC[C@@H]2CCN(C)C(=O)C[C@H](c3ccccc3)CN(C)C(=O)c3cccc(C#N)c3OC[C@@H]1O2` it is “inactive”. Turning to `C[C@H](CO)N1C[C@H](C)[C@@H](CN(C)C(=O)Nc2ccc(C(F)(F)F)cc2)OCCCC[C@H](C)Oc2ccc(NS(=O)(=O)c3ccc(Cl)cc3)cc2C1=O`, the outcome was inactive. The entry for `C[C@@H]1CN([C@@H](C)CO)C(=O)Cc2cc(NS(=O)(=O)c3ccc(F)cc3)ccc2O[C@@H]1CN(C)C(=O)NC1CCCCC1` is “inactive”; for `COc1ccccc1-c1ccc([C@@H]2[C@@H]3CN(S(=O)(=O)c4ccc(-c5ccccc5)cc4)C[C@H]2N3)cc1` it is “inactive”.

Regarding `O=C(NCC[C@H]1CC[C@H](NC(=O)C2CC2)[C@@H](CO)O1)c1cc(Cl)cc(Cl)c1`, the outcome was inactive. The entry for `C[C@@H]1CN([C@H](C)CO)C(=O)Cc2cc(NS(=O)(=O)c3ccccc3)ccc2O[C@H]1CN(C)Cc1ccc(Cl)c(Cl)c1` is “inactive”. With `CN(C)Cc1cn(CC[C@@H]2CC[C@H](N)[C@H](CO)O2)nn1` the entry was “inactive”; with `COc1ccc(S(=O)(=O)N(C)C[C@H]2OCCCC[C@H](C)Oc3ccc(NS(=O)(=O)c4ccc(F)cc4)cc3C(=O)N([C@H](C)CO)C[C@H]2C)cc1`, “inactive”. With `C[C@@H]1CN([C@@H](C)CO)S(=O)(=O)c2ccc(C#Cc3ccccc3F)cc2O[C@@H]1CN(C)C(=O)c1ccc2c(c1)OCO2` the entry was “inactive”; with `CCCNC(=O)N1[C@H](CO)[C@H](c2ccccc2)C12CN(C(=O)CC1CC1)C2`, “inactive”.

As for `COc1ccc(S(=O)(=O)Nc2ccc3c(c2)CC(=O)N([C@H](C)CO)C[C@H](C)[C@@H](CN(C)CC2CCCCC2)O3)cc1`, the compound was classed as inactive.

As for `Cc1ccc(S(=O)(=O)N(C)C[C@H]2OCCCC[C@H](C)Oc3ccc(NS(=O)(=O)c4ccccc4)cc3C(=O)N([C@@H](C)CO)C[C@H]2C)cc1`, the compound was called inactive. The entry for `CNC[C@@H]1Oc2ccc(NC(=O)Nc3ccc(F)cc3)cc2CC(=O)N([C@H](C)CO)C[C@H]1C` is “inactive”; for `C/C=C/c1cnc2c(c1)C(=O)N([C@@H](C)CO)C[C@@H](C)[C@@H](CN(C)C(=O)NC1CCCCC1)O2` it is “inactive”; for `C[C@@H]1CN([C@@H](C)CO)C(=O)Cc2cc(NC(=O)Nc3ccc(F)cc3)ccc2O[C@H]1CN(C)C` it is “inactive”. With `O=C(NC1CCCC1)[C@H]1[C@H](CO)[C@H]2Cn3c(ccc(-c4ccncc4)c3=O)[C@H]2N1CCc1ccccc1` the entry was “inactive”. For the compound `C[C@H]1CN([C@@H](C)CO)S(=O)(=O)c2ccc(/C=C/c3ccccc3)cc2O[C@H]1CN(C)C(=O)NC1CCCC1`, the call was inactive.

On to `CC(C)CC#Cc1ccc2c(c1)O[C@H](CN(C)C(=O)C1CCCCC1)[C@H](C)CN([C@@H](C)CO)S2(=O)=O`, for which the compound was called inactive. With `O=C(NCC[C@@H]1CC[C@@H](NC(=O)C2CC2)[C@H](CO)O1)c1cc(Cl)cc(Cl)c1` the entry was “inactive”; with `COc1ccc(S(=O)(=O)Nc2ccc3c(c2)C(=O)N([C@@H](C)CO)C[C@@H](C)[C@@H](CN(C)S(=O)(=O)c2ccc(Cl)cc2)OCCCC[C@H](C)O3)cc1`, “inactive”. With `COc1ccc(S(=O)(=O)N(C)C[C@@H]2OCCCC[C@@H](C)Oc3ccc(NS(=O)(=O)c4ccc(F)cc4)cc3C(=O)N([C@@H](C)CO)C[C@H]2C)cc1` the entry was “inactive”; with `C[C@H]1CN([C@@H](C)CO)C(=O)Cc2cc(NC(=O)CCCCCC(=O)Nc3ccccc3N)ccc2O[C@@H]1CN(C)Cc1ccc(Oc2ccccc2)cc1`, “inactive”; with `CCCC#Cc1ccc2c(c1)O[C@H](CN(C)Cc1ccccc1)[C@@H](C)CN([C@H](C)CO)S2(=O)=O`, “inactive”. Consider `COc1ccc(S(=O)(=O)N(C)C[C@H]2OCCCC[C@H](C)Oc3ccc(NS(=O)(=O)c4ccc(Cl)cc4)cc3C(=O)N([C@@H](C)CO)C[C@H]2C)cc1`, for which the compound was classed as inactive.

Turning to `COc1ccc(NC(=O)Nc2ccc3c(c2)C(=O)N([C@@H](C)CO)C[C@H](C)[C@@H](CN(C)Cc2ccccc2)OCCCC[C@H](C)O3)cc1`, the outcome was inactive. On to `Cc1ccc(S(=O)(=O)N(C)C[C@H]2Oc3ncc(-c4ccncc4)cc3C(=O)N([C@@H](C)CO)C[C@@H]2C)cc1`, for which the result was inactive. With `C[C@@H]1CN([C@H](C)CO)S(=O)(=O)c2ccc(C3=CCCCC3)cc2O[C@H]1CN(C)C(=O)Nc1ccc2c(c1)OCO2` the entry was “inactive”. The entry for `O=C(NCC[C@H]1CC[C@H](NS(=O)(=O)c2cccc(F)c2)[C@H](CO)O1)C1CCOCC1` is “inactive”; for `C[C@@H]1CN([C@@H](C)CO)C(=O)c2cccc(NS(=O)(=O)c3cn(C)cn3)c2O[C@H]1CN(C)C(=O)Nc1cccc2ccccc12` it is “inactive”.

On to `C[C@@H](O)C#Cc1ccc([C@@H]2[C@H]3CN(C(=O)c4cccc(F)c4)CCCCN3[C@H]2CO)cc1`, for which the compound was called inactive. With `COCC(=O)N1C[C@@H]2[C@H](c3ccccc31)[C@H](CO)N2Cc1cc(F)ccc1F`, the call was inactive.
